Hits are enriched below; roughly 11% of the tested compounds scored in any of these assays.
G9a inh: G9a (human) methyltransferase inhibition | Q96KQ7 | G9a H3K9 monomethylation, AlphaScreen, 2 h | Potency, µM (titrated, usually from 102 µM), for the others: at the highest dose activity, negative = inhibition, hits mostly inhibitors | 8.8% of 350,000 active | AID 504332; note: potency is the fitted concentration of half-maximal effect; % is set by controls: 0 for no effect and ±100 for the full control effect; nearly all actives have a fitted effect of over 75% in size
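Quantitative HTS format: methyltransferase activity on a biotin-tagged H3K9 peptide is measured by AlphaScreen, using a rabbit anti-monomethyl-H3K9 antibody with streptavidin donor and anti-IgG acceptor beads. Final levels are 20 nM enzyme, 500 nM peptide, 20 uM SAM; 2 h RT.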
HP1b chromo inh: blocks HP1-beta chromodomain binding to methylated histone tails | P83916 | AlphaScreen HP1-beta / biotin-H3K9me3 peptide binding | Potency, µM (top dose mostly 114 µM), for inactives: at the top dose activity change, negative = inhibition, usual class: inhibitors | 0.56% of 390,000 active | AID 540317; note: potency is the fitted concentration of half-maximal effect; nearly all actives have a fitted effect of over 70% in size
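HP1-beta protein (50 nM final) preincubated 30 min at room temperature with biotinylated H3(1-18)K9me3 peptide (50 nM) in PBS pH 7.4, 0.01% Tween-20, then compound added for 30 min. AlphaScreen streptavidin donor/nickel chelate acceptor beads (10 ug/mL final), 30 min dark, luminescence read.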
JMJD2A Tudor: JMJD2A Tudor domain (human) inhibition; AlphaScreen JMJD2A-Tudor / H3K4me3 peptide binding; Potency, µM (top dose mostly 114 µM), for inactives: at the top dose activity change, negative = inhibition, usual class: inhibitors; 4.4% of 390,000 active; note: potency is the fitted concentration of half-maximal effect; % is set by controls: 0 for no effect and ±100 for the full control effect; nearly all actives have a fitted effect of over 50% in size
Target sequence (O75164 whole entry, looked up, the tested form may be a part): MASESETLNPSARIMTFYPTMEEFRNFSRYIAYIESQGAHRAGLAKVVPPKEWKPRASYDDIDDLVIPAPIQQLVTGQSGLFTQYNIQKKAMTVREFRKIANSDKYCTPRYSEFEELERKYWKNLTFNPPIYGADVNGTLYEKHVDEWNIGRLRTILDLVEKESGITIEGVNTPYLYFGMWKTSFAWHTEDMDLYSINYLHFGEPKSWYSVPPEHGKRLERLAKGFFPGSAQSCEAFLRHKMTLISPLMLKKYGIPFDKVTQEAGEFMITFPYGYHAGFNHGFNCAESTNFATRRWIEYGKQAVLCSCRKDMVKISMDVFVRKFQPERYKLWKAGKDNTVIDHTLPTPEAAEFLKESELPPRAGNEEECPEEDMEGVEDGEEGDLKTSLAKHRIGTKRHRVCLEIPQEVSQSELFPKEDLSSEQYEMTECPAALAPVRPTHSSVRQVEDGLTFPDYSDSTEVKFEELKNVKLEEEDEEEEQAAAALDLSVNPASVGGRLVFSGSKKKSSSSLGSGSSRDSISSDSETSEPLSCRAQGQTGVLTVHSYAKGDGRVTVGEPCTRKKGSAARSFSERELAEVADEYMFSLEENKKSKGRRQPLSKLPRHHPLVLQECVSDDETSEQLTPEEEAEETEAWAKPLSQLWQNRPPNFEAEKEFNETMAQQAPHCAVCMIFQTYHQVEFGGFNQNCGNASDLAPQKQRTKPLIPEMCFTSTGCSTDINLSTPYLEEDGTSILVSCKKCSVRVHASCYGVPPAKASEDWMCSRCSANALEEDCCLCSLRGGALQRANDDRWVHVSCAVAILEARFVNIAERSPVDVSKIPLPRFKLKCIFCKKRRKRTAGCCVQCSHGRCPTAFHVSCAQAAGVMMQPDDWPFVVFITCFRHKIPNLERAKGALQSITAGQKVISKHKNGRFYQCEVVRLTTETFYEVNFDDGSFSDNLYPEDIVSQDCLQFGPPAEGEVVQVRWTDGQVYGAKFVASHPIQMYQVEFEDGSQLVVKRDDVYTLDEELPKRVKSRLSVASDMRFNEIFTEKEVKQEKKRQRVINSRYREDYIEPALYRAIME
L3MBTL1 inh: L3MBTL1 (human) inhibition; Q9Y468; AlphaScreen L3MBTL1–H3K9me1 peptide binding; Potency, µM (series often up to 57.1 µM), without a hit: at the top dose activity, negative = inhibition, usual class: inhibitors; 0.66% of 230,000 active; AID 485360; note: potency is the fitted concentration of half-maximal effect; % is set by controls: 0 for no effect and ±100 for the full control effect; nearly all actives have a fitted effect of over 60% in size
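Read-out is AlphaScreen signal from streptavidin donor and nickel chelate acceptor beads (10 ug/mL final each) bridging L3MBTL1 (50 nM) and biotinylated K9-monomethylated H3(1-15) peptide (75 nM), after 30 min compound exposure at room temperature.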
PI5P4Ka inh: PI5P4K alpha (human) kinase inhibition. PI5P4Kalpha enzyme, ADP-Glo luminescence, 60 min; active compounds read low. max response, %. 1.2% of 330,000 active. AID 652105; active = max response of -50% or lower; inconclusive = between -30% and -50%; inactive = -30% or higher; note: value at the top dose of about 77 µM; % is set by controls: 0 for no effect and ±100 for the full control effect
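Single end-point luminescence (ADP-Glo) quantified ADP from PI5P4Kalpha turnover; ATP 5 microM final, 1 h at RT, 0.1% CHAPS and 0.28 mM EGTA in HEPES pH 7.4.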
BAZ2B inh: BAZ2B (human) inhibition. AlphaScreen BAZ2B-H3K14Ac peptide displacement. Q9UIF8. 4.4% of 360,000 active. Potency, µM (doses to about 114 µM), for the others: top-dose activity change, negative = inhibition, usual class: inhibitors; note: potency is the fitted concentration of half-maximal effect; % is set by controls: 0 for no effect and ±100 for the full control effect; nearly all actives have a fitted effect of over 60% in size
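Multi-concentration screen (max 110 uM) measuring displacement of acetylated histone H3 peptide from BAZ2B by AlphaScreen, using 50 nM protein, 50 nM peptide and 10 ug/mL streptavidin donor plus Ni-chelate acceptor beads.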
Active calls of the source: *; ? = inconclusive; . = not tested or not shown; ! = not confirmed by another sample; [ ] = dose if it differs, or a comment. Unless noted, calls come from the whole dose curve; as a rule, active = well fitted inhibition curve with a large enough effect; inconclusive = small, poorly fitted or top-dose-only effect; inactive = no such curve, though single readings can be large or run the other way.

SMILES	G9a inh	HP1b chromo inh	JMJD2A Tudor	L3MBTL1 inh	PI5P4Ka inh	BAZ2B inh
CC1CCCC(C)N1/N=C/c1ccc(O)c(O)c1 (stereo not drawn)	3.5µM*	?	22µM*	.	?	?
COc1ccccc1NS(=O)(=O)c1ccc2oc(SC)nc2c1	5%	34%	1%	.	6	-14%
O=C(Oc1ccc(N(C(=O)c2ccncc2)S(=O)(=O)c2ccc(Cl)cc2)cc1)c1ccncc1	50µM*	36%	-33%	5%	-5	-13%
Cc1ccc(NC(=O)C2CCN(C(=O)[C@@H]3Cc4ccccc4CN3)CC2)cc1	56µM*	45%	-8%	.	5	-11%
COc1ccccc1OCCNc1cc(N2CCCCC2)ccc1[N+](=O)[O-]	?	?	?	?	-2	?
Cc1cc(N/N=C/c2ccc(F)cc2)nc(NCc2ccccc2)n1	.	-5%	-20%	-9%	-14	-34%
S=c1[nH]nc(-c2ccncc2)n1Cc1ccco1	1µM*	15%	7.9µM*	-5%[11.4 µM]	.	-5%
C=CCN(c1ccc(C(=O)Nc2ccc(NC(C)=O)cc2)cc1)S(C)(=O)=O	-25%	-7%	14µM*	.	?	7%
O=C(Nc1ccc(N2CCCCCC2)cc1)c1cccc(S(=O)(=O)N2CCOCC2)c1	1.8µM*	-45%	25µM*	?	-11	32µM*
O=C(O)CN1C(=O)C2C3CC(C2C1=O)C1C(c2ccc(F)cc2)c2sc(=O)[nH]c2SC31 (stereo not drawn)	45µM*	14%	-13%	.	-7	2%
NS(=O)(=O)c1cccc(NC(=O)COC(=O)c2cc(-c3ccc(Cl)cc3)nc3ccccc23)c1	35µM*	11%	-19%	2%	-8	-19%
CC(O)CNCCCOc1cccc(Oc2ccccc2)c1 (stereo not drawn)	.	15%	22µM*	4%	-3	28µM*
COc1ccccc1C1CCN(C(=O)c2ccccc2)CC1	25%	30%	2%	.	1	-2%
CCC(C)c1ccc(S(=O)(=O)N2CCN(S(=O)(=O)c3ccc(NC(C)=O)cc3)CC2)cc1 (stereo not drawn)	11%	6%	-16%	.	-2	-20%
O=C(N/N=C/c1ccccn1)C(O)c1ccccc1 (stereo not drawn)	0.71µM*	21%	-25%	.	-1	?
CCOc1ccc(-c2cc3c(=O)n(Cc4nc(-c5ccc(OC)cc5OC)oc4C)ccn3n2)cc1Cl	-6%[59 µM]	22%	-8%	.	.	-4%
NCCCN(Cc1ccc(Cl)c(Cl)c1)c1ccc(Br)cn1	.	0%	-23%	.	.	.
Cc1ccc(CSc2nnc(-c3cccnc3)n2N)cc1	22%[59 µM]	36%	-4%	2%	.	7%
O=C(Nc1cccc(-n2cccn2)c1)C1CCCN(Cc2cc3ccccc3[nH]2)C1 (stereo not drawn)	12%[12.7 µM]	-5%	?	.	-11	71µM*
Cc1ccc(S(=O)(=O)/N=C2/NC(=O)/C(=C/c3ccncc3)S2)cc1	?	.	.	5%	.	-11%
Cc1ccc2c(c1)-c1c(cnn1CC(=O)N(Cc1ccco1)C1CCCCC1)CO2	-18%[59 µM]	-8%	?	-11%	-5	-39%
COc1ccc(CNC(=O)CCCc2nnc3n(CCC(C)C)c(=O)c4sccc4n23)cc1	10%[59 µM]	68%	-13%	.	.	-22%
O=C(CSc1cccc[n+]1[O-])N1CCc2ccccc21	56µM*	32%	-2%	12%	-5	0%
CCOC(=O)c1c(NC(=O)CC)sc(C(C)=O)c1C	25µM*	-16%	17%	9%	-7	?
COc1ccc(-n2c(=O)cnc3cnc(N4CCNCC4)nc32)cc1	-8%[12.7 µM]	.	.	.	.	.
SMILES	G9a inh	HP1b chromo inh	JMJD2A Tudor	L3MBTL1 inh	PI5P4Ka inh	BAZ2B inh
COc1ccc(OCC(=O)N2CCN(c3cccc(Cl)c3)CC2)cc1	-2%[59 µM]	12%	-19%	.	13	4%
O=C(Nc1cccc(C(=O)OCc2cc(=O)n3nc(C4CC4)sc3n2)c1)c1ccc(F)cc1	24%[59 µM]	27%	-16%	.	.	-8%
CCn1c(SCc2ccccc2Cl)nc(=O)c2c(C(=O)OC)cc(C3CC3)nc21	-23%[59 µM]	15%[57 µM]	-33%	.	.	-19%
Cc1cccc(Cn2cc(S(=O)(=O)c3ccccc3)c(=O)c3cc(F)c(N4CCOCC4)cc32)c1	0%[59 µM]	58%	-17%	.	.	4%
S=C(NCCCc1cnc[nH]1)NCCCN(Cc1ccc(Cl)cc1)c1ccc(Br)cc1	.	32µM*	4.5µM*	.	.	.
Cc1cc(NCCCCO)n2c(nc3ccccc32)c1C#N	2%[59 µM]	11%	-6%	-4%	.	?
N#Cc1c(NC(=O)CSc2nc3c(c(C(F)(F)F)n2)CCc2ccccc2-3)sc2c1CCCC2	11µM*	-9%	-14%	6%	.	9%
O=S(=O)(NCc1nc2cccnc2n1Cc1ccccc1)c1ccc2c(c1)CCCC2	-8%[59 µM]	25%[57 µM]	-32%	.	.	-11%
CCn1c(=S)sc2c(=O)n(-c3ccccc3)c(SC)nc21	45µM*	-11%	-23%	-13%	.	-7%
CCOc1ccc(/C=N/Nc2ccc(C(F)(F)F)cc2[N+](=O)[O-])cc1O	45µM*	-30%	-30%	?	-5	?
N#CCC(=O)Nc1ccc(C(=O)OCC(=O)N=c2sccn2Cc2ccccc2Cl)cc1	18%[0.501 µM]	-3%	-31%	0%	-53*	-6%
CC(=O)c1ccc(N2CCN(C(=O)Cn3ncc4c3-c3ccccc3OC4)CC2)cc1	-8%[59 µM]	2%	-25%	.	.	-17%
CCNc1cc(N2CCN(C3CCCCC3)CC2)c2noc3c2c1C(=O)c1ccccc1-3	?	?	50µM*	.	.	35µM*
COc1ccc(/C=C/c2nnc(NC(=O)COc3ccc(Cl)cc3)s2)cc1	.	32%[57 µM]	-5%[57.1 µM]	.	.	.
Cc1cccc(-c2onc3ccc(C(=O)/C=C/N(C)C)cc23)c1	7%[0.501 µM]	12%	-32%	.	-68*	?
CC(=O)N1CCc2cc(Br)cc(S(=O)(=O)CCC(=O)Nc3ccc(C)cc3Cl)c21	?	18%	-6%	.	.	2%
CN(C)c1ccc(/C=N/n2c(C3CCCCC3)n[nH]c2=S)cc1	10µM*	?	40µM*	.	-19	?
COc1cc(/C=C\C(=O)N2CCC=CC2=O)cc(OC)c1OC	9%[21.5 µM]	.	.	.	.	.
Cn1cnc2c(NCc3ccccc3)nc(Cl)nc21	.	20%	-5%	.	.	.
O=c1cc(CO)oc(C(Nc2ccccn2)c2ccccc2Cl)c1O (stereo not drawn)	1.1µM*	?	28µM*	.	1	?
Cc1ccc(NC(=O)[C@@H](CC(C)C)NC(=O)[C@@H]2Cc3ccccc3CN2)cc1	?	49%	-25%	.	2	-19%
CC(=O)Nc1ccc(SCCN2CCN(CC(C)C)CCC2=O)cc1	.	38%	-10%	.	.	.
CC1(C)CC(=O)C(C(C2=C(O)CC(C)(C)CC2=O)c2ccco2)C(=O)C1 (stereo not drawn)	35µM*	27%	-21%[57.1 µM]	-21%	-13	-30%
CCCN1C(=O)C(O)(CC(=O)c2ccc(OC)c(OC)c2)c2ccccc21 (stereo not drawn)	10%[59 µM]	61%	-12%	.	.	30%

Screens as filed in PubChem.
